According to PubChem BioAssay AID1159580 (chemical genetic matrix, 2015):
Values joined by “and” are separate entries in the source; they are usually repeats but may differ in a detail not shown here. Equal values may be shown once. Among all 5,500 compounds or so, about 2,000 (36%) were called active. About 18% were inconclusive and are not listed. Cut-off read from the data, not from the text of the source: active = normalized growth mostly below about 0.91 (no sharp cut-off); inconclusive = no clear call, values can overlap the other calls; inactive = mostly above about 0.92. This is one part of the list.

Assay: chemical genetic growth profiling, strain panel (AID 1159580);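 note: tested at 20 µM; growth read once vehicle control cultures reached saturation at 30 °C; 1 = growth at the plate median or of vehicle wells; lower values mean less growth of the strain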
Conditions: S. cerevisiae deletion strains, growth OD

Measured: normalized growth

NCCCS(=O)(=O)O
inactive: locus YAL013W, strain DEP1, hits give low values 0.978 and 1.01 | locus YAL021C, strain ccr4, hits give low values 1 | locus YAL026C, strain drs2, hits give low values 1.04 | locus YAL030W, strain snc1, hits give low values 1.02 | locus YAL040C, strain CLN3, hits give low values 1.01 | locus YBL061C, strain skt5, hits give low values 1.02 | locus YBR009C, strain hhf1, hits give low values 1.02 | locus YBR021W, strain FUR4, hits give low values 1 | locus YBR023C, strain chs3, hits give low values 1.03 | locus YBR171W, strain sec66, hits give low values 1.02 | locus YBR229C, strain ROT2, hits give low values 0.955 | locus YBR231C, strain swc5, hits give low values 1.01 | locus YBR279W, strain paf1, hits give low values 1.01 | locus YCL011C, strain gbp2, hits give low values 1.02 | locus YCL016C, strain dcc1, hits give low values 1.01 | locus YCL029C, strain bik1, hits give low values 0.991 | locus YCL061C, strain MRC1, hits give low values 1.02 | locus YCL069W, strain vba3, hits give low values 1.02 | locus YCR088W, strain abp1, hits give low values 1.02 | locus YDL005C, strain med2, hits give low values 1.05 | locus YDL035C, strain GPR1, hits give low values 0.988 | locus YDL040C, strain nat1, hits give low values 1.01 | locus YDL074C, strain BRE1, hits give low values 1.03 | locus YDL101C, strain DUN1, hits give low values 0.982 | locus YDL134C, strain PPH21, hits give low values 0.985 | locus YDL185W, strain tfp1, hits give low values 0.982 | locus YDL192W, strain arf1, hits give low values 0.984 | locus YDR001C, strain nth1, hits give low values 1.02 | locus YDR069C, strain doa4, hits give low values 1.01 | locus YDR101C, strain arx1, hits give low values 0.999 | locus YDR137W, strain rgp1, hits give low values 1.03 | locus YDR150W, strain NUM1, hits give low values 0.964 and 1.02 | locus YDR159W, strain sac3, hits give low values 1.01 | locus YDR162C, strain NBP2, hits give low values 0.982 | locus YDR195W, strain ref2 1.02 | locus YDR297W, strain sur2, hits give low values 1.02 | locus YDR318W, strain mcm21, hits give low values 1 | locus YDR334W, strain swr1, hits give low values 1.03 | locus YDR335W, strain msn5, hits give low values 1.02 | locus YDR388W, hits give low values 0.997 | locus YDR392W, strain spt3, hits give low values 0.936 | locus YDR502C, strain sam2, hits give low values 0.982 | locus YEL003W, strain gim4, hits give low values 1.02 | locus YEL037C, strain rad23, hits give low values 1.02 | locus YEL061C, strain CIN8 (second series), hits give low values 1.03 | locus YEL061C, strain CIN8, hits give low values 0.981 | locus YER002W, strain NOP16, hits give low values 1.01 | locus YER015W, strain faa2, hits give low values 0.994 | locus YER016W, strain bim1, hits give low values 1.03 | locus YER110C, hits give low values 0.961 | locus YER111C, strain swi4, hits give low values 1.03 | locus YER155C, strain BEM2 (second series), hits give low values 1.02 | locus YER155C, strain BEM2, hits give low values 0.988 | locus YER167W, strain BCK2, hits give low values 1 | locus YFR010W, strain ubp6, hits give low values 1.04 | locus YGL078C, strain dbp3, hits give low values 0.977 | locus YGL086W, strain mad1, hits give low values 0.98 | locus YGL167C, strain pmr1, hits give low values 1.02 | locus YGL173C, strain kem1, hits give low values 1.03 | locus YGL227W, strain vid30, hits give low values 1.03 | locus YGL240W, strain doc1, hits give low values 1 | locus YGL248W, strain PDE1, hits give low values 0.985 | locus YGL253W, strain hxk2, hits give low values 1.04 | locus YGR078C, strain PAC10, hits give low values 1 | locus YGR135W, strain pre9, hits give low values 0.977 | locus YGR229C, strain SMI1, hits give low values 1 | locus YGR252W, strain gcn5, hits give low values 0.908 | locus YHR013C, strain ard1, hits give low values 1.02 | locus YHR027C, strain rpn1, hits give low values 1.03 | locus YHR030C, strain SLT2, hits give low values 0.984 and 1.01 | locus YHR079C, strain IRE1 (second series), hits give low values 0.989 | locus YHR079C, strain IRE1, hits give low values 0.996 | locus YHR094C, strain hxt1, hits give low values 0.999 | locus YHR129C, strain ARP1, hits give low values 0.989 | locus YHR142W, strain chs7, hits give low values 1.06 | locus YHR200W, strain rpn10, hits give low values 0.993 | locus YIL066C, strain RNR3, hits give low values 0.975 | locus YIL073C, strain SPO22, hits give low values 0.985 | locus YIL125W, strain kgd1, hits give low values 0.981 | locus YIR030C, strain dcg1, hits give low values 0.985 | locus YJL092W, strain hpr5, hits give low values 1.03 | locus YJL095W, strain BCK1 (second series), hits give low values 1.02 | locus YJL095W, strain BCK1, hits give low values 1.03 and 1.01 | locus YJL115W, strain asf1, hits give low values 1.03 | locus YJL129C, strain trk1, hits give low values 1.05 | locus YJL134W, strain LCB3, hits give low values 0.985 | locus YJL154C, strain vps35, hits give low values 1.02 | locus YJL164C, strain tpk1, hits give low values 1.01 | locus YJL166W, strain qcr8, hits give low values 1.02 | locus YJL168C, strain set2, hits give low values 0.996 | locus YJL187C, strain SWE1 (second series), hits give low values 0.983 | locus YJR043C, strain POL32, hits give low values 1.02 | locus YJR066W, strain TOR1, hits give low values 0.984 | locus YJR075W, strain HOC1, hits give low values 0.995
